# Data reported in PubChem BioAssay AID1021 (Emory University Molecular Libraries Screening Center, 2008).
# Screen size: about 220,000 compounds; about 2,100 (0.95%) were called active.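 The calls were made as follows: active = compounds that cut the binding signal by more than half at the single screening dose; inactive = the rest.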 Many of the other results were omitted from the sample, so actives are more common in it than they were.
# Molecular target: Induced myeloid leukemia cell differentiation protein Mcl-1 (Homo sapiens) (UniProt Q07820)
# Experiment: Mcl-1/Bid binding inhibitors, primary screen, biochemical, TR-FRET, 1536-well (AID 1021);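 also: His-tagged Mcl-1 with europium anti-His antibody binding Bid BH3 peptide; 0% = Mcl-1 plus peptide wells and 100% = peptide-only wells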
# Settings: TR-FRET Mcl-1/Bid-Dy647 peptide binding, at 21.7 µM, stronger effect = higher value
# Chain of Induced myeloid leukemia cell differentiation protein Mcl-1 (Homo sapiens) (Q07820 whole entry, looked up): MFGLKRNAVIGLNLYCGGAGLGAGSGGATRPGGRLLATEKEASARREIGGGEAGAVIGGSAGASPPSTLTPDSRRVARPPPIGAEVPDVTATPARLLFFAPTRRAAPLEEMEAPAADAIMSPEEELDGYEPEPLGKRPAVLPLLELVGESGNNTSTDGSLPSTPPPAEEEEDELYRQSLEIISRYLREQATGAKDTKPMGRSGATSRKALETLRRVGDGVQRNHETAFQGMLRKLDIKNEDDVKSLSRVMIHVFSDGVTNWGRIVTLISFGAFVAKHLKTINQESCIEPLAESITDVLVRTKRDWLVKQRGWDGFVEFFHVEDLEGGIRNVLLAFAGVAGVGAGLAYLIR
row,SMILES,inhibition
1,COc1cccc(/C=N/Nc2cc(C)nc(-c3ccccc3O)n2)c1O,-54.1% (inactive)
2,Cc1ccc(N2CCN(/N=C/c3cccs3)CC2)cc1,-7.6% (inactive)
3,CCOc1cc2c(cc1OCC)C(C(=O)O)C(c1ccc(OC)c(O)c1)N(C)C2=O (stereo not drawn),-21.7% (inactive)
4,NC(=O)c1ccc(NC(=O)COC(=O)C(Cc2ccccc2)NC(=O)c2ccccc2)cc1 (stereo not drawn),-18.9% (inactive)
5,CNC(=O)c1cccc2nc3ccccc3nc12,-18.3% (inactive)
6,CCN(CC)CCCN=C(N)N,-18.1% (inactive)
7,CC1=CC=CN2C1=NC(=O)CC2(C)C(=O)N(CC(=O)NC1CCCC1)c1ccccc1C (stereo not drawn),50.7% (active)
8,CCOc1cc(C(=S)N2CCOCC2)ccc1O,74.5% (active)
9,CCCCN1CCNC1=S,-29.5% (inactive)
10,COc1ccc(CN2CCCC(C(=O)c3ccc(Cl)cc3)C2)cc1Cn1cncn1 (stereo not drawn),-25.6% (inactive)
11,O=C(Nc1ccc2c(c1)C(=O)OC2)Nc1cccc2ccccc12,-19.5% (inactive)
12,CC(Sc1nc(-c2ccccc2)cc(C(F)(F)F)n1)C(=O)Nc1ccc2c(c1)OCO2 (stereo not drawn),-32.5% (inactive)
13,COc1ccccc1C(=O)NNC(=O)c1ccc(NC(=O)c2ccccc2)cc1,-23.3% (inactive)
14,Cn1cccc1/C=N/NC(=O)CNc1cccc2ccccc12,-45.9% (inactive)
15,Cn1c(SCc2nc3ccccc3s2)nnc1-c1ccc2c(c1)OCO2,85.9% (active)
16,CCCNC(=O)NC(=O)COC(=O)CC(NC(N)=O)c1ccc(Cl)cc1 (stereo not drawn),-14.2% (inactive)
17,Cn1c(=O)n(C)c2cc(C(=O)Nc3ccc4c(c3)OCO4)ccc21,-32.5% (inactive)
18,COc1ccc2nc(NC(=O)c3ccc(Br)s3)sc2c1,4.41% (inactive)
19,CCOC(=O)C1CCCN(C(=O)COc2ccc(N(C)S(=O)(=O)c3ccc(C)cc3)cc2)C1 (stereo not drawn),-9.64% (inactive)
20,O=C(Cn1nnc(-c2ccccc2)n1)NCc1ccccc1,-1.82% (inactive)

row,SMILES,inhibition
1,O=C(Nc1ccc(Br)cn1)C1CCN(S(=O)(=O)c2cccs2)CC1,-17.8% (inactive)
2,COC(=O)CN1C(C)=Nc2ccc(Br)cc2C1c1ccccc1 (stereo not drawn),67.2% (active)
3,Nc1c(Cl)cc(S(N)(=O)=O)cc1S(N)(=O)=O,-8.81% (inactive)
4,COc1ccc(Nc2ncnc3sc(-c4ccccc4)cc23)c(OC)c1,-15% (inactive)
5,C#CCOCCOCCOCCNc1nc(N2CCN(C(=O)[C@H](CCC(=O)O)n3cc(C(N)CO)nn3)CC2)nc(N2CCN(C(=O)[C@H](Cc3ccc(O)cc3)n3cc(C(N)[C@H](C)CC)nn3)CC2)n1 (stereo partly drawn),62.7% (active)
6,O=c1cc(C(F)(F)F)[nH]c(=O)n1C1CCCCC1,-10.9% (inactive)
7,CCOC(=O)N1CCN(C(=O)c2ccc(S(=O)(=O)c3ccc(C)cc3)c(NC(C)=O)c2)CC1,-11.4% (inactive)
8,O=S(=O)(Nc1n[nH]c(C(F)(F)F)n1)c1ccccc1,-11.3% (inactive)
9,CCC(=O)/C=C1\Sc2ccccc2N1CC,-12.9% (inactive)
10,CN(C)c1ccc(Nc2c3c4c(cccc4n(C)c2=O)C(=O)c2ccccc2-3)cc1,59.4% (active)
11,CCN1C(=O)/C(=c2\s/c(=C3\Sc4ccccc4N3C)c(=O)n2C)N(C)C1=S,79.2% (active)
12,Cc1cccc(NC(=O)c2ccc3ccccc3n2)n1,-24% (inactive)
13,Cc1noc(C)c1S(=O)(=O)Nc1ccc(C(=O)N2CCN(c3ccc(F)cc3)CC2)cc1,-10.6% (inactive)
14,[O-][N+]12CCCCC1CCCC2CO (stereo not drawn),-0.58% (inactive)
15,Cc1nc2nc[nH]n2c(=O)c1C/C=C/c1ccccc1,-22.4% (inactive)
16,Cc1ccc(-c2cc(C(=O)NN)n[nH]2)o1,-33.4% (inactive)
17,O=C1[C@@H]2C(c3cccnc3)=NO[C@@H]2C(=O)N1c1ccc(Cl)cc1Cl,-19.8% (inactive)
18,CCc1cc2cc(OC)ccc2nc1SCC(=O)Nc1cc(OC)c(OC)cc1C(=O)O,-3.27% (inactive)
19,CCOc1ccc(NC(=O)c2cc(C)nc3ccccc23)cc1,-4.96% (inactive)
20,Oc1c(Cl)cc(Cl)c(Cl)c1Cc1c(O)c(Cl)cc(Cl)c1Cl,100% (active)

row,SMILES,inhibition
1,Cc1ccc(COc2ccc(C(=O)NN)cc2)cc1,67.1% (active)
2,CCOC(=O)/C(C#N)=C/c1cn(CCC(=O)O)nc1-c1ccc(Br)cc1,39.2% (inactive)
3,CC/S(CC1CC1(Cl)Cl)=N\S(=O)(=O)c1ccc(C)cc1 (stereo not drawn),-4.99% (inactive)
4,Cc1cccc(NC(=O)c2cc(N3C(=O)CCC3=O)ccc2Cl)n1,69.1% (active)
5,CC1=CC2=NC(=O)CC(C)(C(=O)N(CC(=O)NC(C)(C)C)Cc3ccccc3)N2C=C1 (stereo not drawn),-15.8% (inactive)
6,CC(=O)c1ccc(NC(=O)C(C)NCc2ccc(Cl)cc2)cc1 (stereo not drawn),3.24% (inactive)
7,COc1ccccc1C1C(C#N)=C(N)Oc2c1c(-c1ccccc1)nn2-c1ccccc1 (stereo not drawn),97.3% (active)
8,COc1ccc(C(=O)OCC(=O)NCC2CCCO2)cc1[N+](=O)[O-] (stereo not drawn),-15.9% (inactive)
9,COc1cc(/C=N/Nc2nc3ccccc3s2)ccc1O,-5.09% (inactive)
10,CCC(C)(C)NC(=O)C1c2ccccc2Oc2ccccc21,-5.83% (inactive)
11,O=C(N/N=C/c1ccc([N+](=O)[O-])o1)c1cn(-c2ccccc2)nc1-c1ccc(F)cc1,25.7% (inactive)
12,N#Cc1c(N)nc2c(c1N)CC(C(F)(F)F)O2 (stereo not drawn),1.45% (inactive)
13,CCOC(=O)c1c(NC(=O)c2cccs2)sc(C)c1C,-14.7% (inactive)
14,Cc1nn(C)c(C)c1Sc1ccccc1N,-33.5% (inactive)
15,CS(=O)(=O)c1ccc2nc(NC(=O)c3ccc(N4CCCC4=O)cc3)sc2c1,-53.4% (inactive)
16,O=C(NNc1ccccc1Cl)C(O)(c1cccc(C(F)(F)F)c1)c1cccc(C(F)(F)F)c1,3.27% (inactive)
17,COc1ccc(NC(=O)CCN2C(=O)/C(=C/c3ccc4c(c3)OCO4)SC2=S)cc1,-17% (inactive)
18,O=[N+]([O-])c1ccc(N/N=C/c2ccccc2)cc1,-8.01% (inactive)
